In all, about 5,500 compounds went through this assay and about 2,000 (36%) were called active. About 18% were inconclusive and are not listed. No stated cut-off is given here; in the data, active means normalized growth mostly below about 0.91 (no sharp cut-off); inconclusive means no clear call, values can overlap the other calls; inactive means mostly above about 0.92. This is one part of the list.
Assay: chemical genetic growth profiling, strain panel (AID 1159580);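 further: tested at 20 µM; growth read once vehicle control cultures reached saturation at 30 °C; 1 = growth at the plate median or of vehicle wells; lower values mean less growth of the strain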
Conditions: growth OD
[1] = S. cerevisiae deletion strains, locus YAL013W, strain DEP1, hits give low values
[2] = S. cerevisiae deletion strains, locus YDR150W, strain NUM1, hits give low values
[3] = S. cerevisiae deletion strains, locus YJR075W, strain HOC1, hits give low values
[4] = S. cerevisiae deletion strains, locus YMR263W, strain SAP30, hits give low values
[5] = S. cerevisiae deletion strains, locus YNL153C, strain GIM3, hits give low values
[6] = S. cerevisiae deletion strains, locus YPL241C, strain CIN2, hits give low values

Measured: normalized growth

CC1Cc2cc3c(cc2C(c2ccc(N)cc2)=NN1)OCO3 (centres undefined)
inactive: [1] 0.958 | S. cerevisiae deletion strains, locus YAL040C, strain CLN3, hits give low values 0.946 | S. cerevisiae deletion strains, locus YCL061C, strain MRC1 (second series), hits give low values 0.991 | [2] 0.995 | S. cerevisiae deletion strains, locus YDR363W, strain ESC2, hits give low values 0.989 | S. cerevisiae deletion strains, locus YER002W, strain NOP16, hits give low values 0.991 | [3] 0.97 | [4] 0.982 | [5] 0.979 | S. cerevisiae deletion strains, locus YNL175C, strain NOP13, hits give low values 0.996 | S. cerevisiae deletion strains, locus YNL197C, strain WHI3, hits give low values 0.999 | S. cerevisiae deletion strains, locus YNL224C, strain SQS1, hits give low values 0.996 | [6] 0.986

CCCSP(=O)(OCC)SCCC
inactive: [1] 1.01 | S. cerevisiae deletion strains, locus YBR021W, strain FUR4, hits give low values 1 | S. cerevisiae deletion strains, locus YBR229C, strain ROT2, hits give low values 1.02 | S. cerevisiae deletion strains, locus YCL029C, strain bik1, hits give low values 0.988 | S. cerevisiae deletion strains, locus YDL035C, strain GPR1, hits give low values 1.02 | S. cerevisiae deletion strains, locus YDL074C, strain BRE1, hits give low values 1.07 | S. cerevisiae deletion strains, locus YDL101C, strain DUN1, hits give low values 1.02 | S. cerevisiae deletion strains, locus YDL134C, strain PPH21, hits give low values 1.02 | S. cerevisiae deletion strains, locus YDL185W, strain tfp1, hits give low values 0.984 | S. cerevisiae deletion strains, locus YDL192W, strain arf1, hits give low values 0.988 | S. cerevisiae deletion strains, locus YDR101C, strain arx1, hits give low values 0.99 | [2] 1.02 | S. cerevisiae deletion strains, locus YDR162C, strain NBP2, hits give low values 1.02 | S. cerevisiae deletion strains, locus YDR318W, strain mcm21, hits give low values 0.995 | S. cerevisiae deletion strains, locus YDR388W, hits give low values 0.995 | S. cerevisiae deletion strains, locus YDR502C, strain sam2, hits give low values 0.996 | S. cerevisiae deletion strains, locus YEL061C, strain CIN8, hits give low values 1.02 | S. cerevisiae deletion strains, locus YER110C, hits give low values 0.983 | S. cerevisiae deletion strains, locus YER155C, strain BEM2, hits give low values 1.03 | S. cerevisiae deletion strains, locus YER167W, strain BCK2, hits give low values 0.994 | S. cerevisiae deletion strains, locus YGL078C, strain dbp3, hits give low values 0.964 | S. cerevisiae deletion strains, locus YGL086W, strain mad1, hits give low values 0.994 | S. cerevisiae deletion strains, locus YGL248W, strain PDE1, hits give low values 1.03 | S. cerevisiae deletion strains, locus YGR078C, strain PAC10, hits give low values 1.02 | S. cerevisiae deletion strains, locus YGR135W, strain pre9, hits give low values 0.98 | S. cerevisiae deletion strains, locus YGR229C, strain SMI1, hits give low values 1.03 | S. cerevisiae deletion strains, locus YGR252W, strain gcn5, hits give low values 0.927 | S. cerevisiae deletion strains, locus YHR030C, strain SLT2, hits give low values 1.02 | S. cerevisiae deletion strains, locus YHR079C, strain IRE1 (second series), hits give low values 0.982 | S. cerevisiae deletion strains, locus YHR094C, strain hxt1, hits give low values 0.978 | S. cerevisiae deletion strains, locus YHR129C, strain ARP1, hits give low values 1.02 | S. cerevisiae deletion strains, locus YHR200W, strain rpn10, hits give low values 0.982 | S. cerevisiae deletion strains, locus YIL066C, strain RNR3, hits give low values 1.03 | S. cerevisiae deletion strains, locus YIL073C, strain SPO22, hits give low values 0.996 | S. cerevisiae deletion strains, locus YIL125W, strain kgd1, hits give low values 0.987 | S. cerevisiae deletion strains, locus YIR030C, strain dcg1, hits give low values 0.976 | S. cerevisiae deletion strains, locus YJL095W, strain BCK1, hits give low values 1.04 | S. cerevisiae deletion strains, locus YJL134W, strain LCB3, hits give low values 1.01 | S. cerevisiae deletion strains, locus YJL168C, strain set2, hits give low values 0.981 | S. cerevisiae deletion strains, locus YJL187C, strain SWE1 (second series), hits give low values 1.01 | S. cerevisiae deletion strains, locus YJR043C, strain POL32, hits give low values 1.02 | [3] 1.03 | S. cerevisiae deletion strains, locus YKL009W, strain mrt4, hits give low values 1.01 | S. cerevisiae deletion strains, locus YKL068W, hits give low values 0.996 | S. cerevisiae deletion strains, locus YKL085W, strain MDH1 (second series), hits give low values 0.99 | S. cerevisiae deletion strains, locus YKL085W, strain MDH1, hits give low values 0.99 | S. cerevisiae deletion strains, locus YKL190W, strain CNB1, hits give low values 1 | S. cerevisiae deletion strains, locus YKR001C, strain vps1, hits give low values 0.982 | S. cerevisiae deletion strains, locus YLR039C, strain RIC1, hits give low values 1.02 | S. cerevisiae deletion strains, locus YLR058C, strain SHM2, hits give low values 1.01 | S. cerevisiae deletion strains, locus YLR102C, strain apc9, hits give low values 0.977 | S. cerevisiae deletion strains, locus YLR262C, strain YPT6, hits give low values 1.02 | S. cerevisiae deletion strains, locus YLR268W, strain sec22, hits give low values 0.994 | S. cerevisiae deletion strains, locus YLR330W, strain CHS5, hits give low values 1.02 | S. cerevisiae deletion strains, locus YLR342W, strain FKS1 (second series), hits give low values 0.995 | S. cerevisiae deletion strains, locus YLR371W, strain rom2, hits give low values 0.981 | S. cerevisiae deletion strains, locus YLR418C, strain cdc73, hits give low values 0.999 | S. cerevisiae deletion strains, locus YML016C, strain PPZ1, hits give low values 1.02 | S. cerevisiae deletion strains, locus YML032C, strain rad52, hits give low values 0.983 | S. cerevisiae deletion strains, locus YML124C, strain tub3, hits give low values 0.989 | S. cerevisiae deletion strains, locus YMR078C, strain ctf18, hits give low values 0.983 | S. cerevisiae deletion strains, locus YMR223W, strain ubp8, hits give low values 0.974 | [4] 1.03 | S. cerevisiae deletion strains, locus YMR307W, strain GAS1, hits give low values 1.01 | S. cerevisiae deletion strains, locus YNL067W, strain RPL9B, hits give low values 1.02 | S. cerevisiae deletion strains, locus YNL128W, strain TEP1, hits give low values 1.03 | [5] 1.02 | S. cerevisiae deletion strains, locus YNL233W, strain BNI4, hits give low values 1.01 | S. cerevisiae deletion strains, locus YNL250W, strain rad50, hits give low values 0.984 | S. cerevisiae deletion strains, locus YNL271C, strain bni1, hits give low values 0.974 | S. cerevisiae deletion strains, locus YNL298W, strain CLA4, hits give low values 0.977 | S. cerevisiae deletion strains, locus YNL307C, strain MCK1, hits give low values 0.979 | S. cerevisiae deletion strains, locus YNL322C, strain KRE1, hits give low values 1.01 | S. cerevisiae deletion strains, locus YNR052C, strain pop2, hits give low values 0.971 | S. cerevisiae deletion strains, locus YOL006C, strain TOP1, hits give low values 1.05 | S. cerevisiae deletion strains, locus YOL012C, strain htz1 0.903 | S. cerevisiae deletion strains, locus YOL147C, strain pex11, hits give low values 0.991 | S. cerevisiae deletion strains, locus YOR061W, strain CKA2, hits give low values 1.01 | S. cerevisiae deletion strains, locus YOR069W, strain VPS5, hits give low values 1.01 | S. cerevisiae deletion strains, locus YOR136W, strain idh2, hits give low values 0.998 | S. cerevisiae deletion strains, locus YOR144C, strain elg1, hits give low values 0.999 | S. cerevisiae deletion strains, locus YOR184W, strain ser1, hits give low values 0.975 | S. cerevisiae deletion strains, locus YOR316C, strain cot1, hits give low values 0.99 | S. cerevisiae deletion strains, locus YPL055C, strain LGE1, hits give low values 1.03 | [6] 1.01 | S. cerevisiae deletion strains, locus YPR119W, strain clb2, hits give low values 0.985 | S. cerevisiae deletion strains, locus YPR141C, strain kar3, hits give low values 0.987 | S. cerevisiae deletion strains, locus YPR163C, strain tif3, hits give low values 0.986 | S. cerevisiae deletion strains, locus YPR167C, strain met16, hits give low values 0.985 | S. cerevisiae deletion strains, strain wtn01, hits give low values 0.987 | S. cerevisiae strains, strain wild type, hits give low values 1.02
